Compounds without any hit were thinned out: in the full panel of roughly 79,000, 15% have a hit. Cut-off read from the data, not from the text of the source: active = growth inhibition above about 70%; inactive = the rest.
What was measured:
[1] = NCI Yeast Anticancer Drug Screen. Data for the rad50 strain (AID 155);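 note: 0% = growth of vehicle-only cultures of the same strain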; details: S. cerevisiae rad50 strain growth inhibition; at 50.0 µM; stronger effect = higher value
Procedure, shortened: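 Yeast carrying a defined DNA repair defect were exposed to test compounds, and growth was compared with vehicle-treated controls to give percent inhibition.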

[2] = NCI Yeast Anticancer Drug Screen. Data for the mec2-1 strain (AID 157); details: S. cerevisiae mec2-1 strain, at 50.0 µM, stronger effect = higher value
Procedure, shortened: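 Readout is yeast growth inhibition, normalised to vehicle-treated controls, in the mec2-1 strain exposed to compound.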

[3] = NCI Yeast Anticancer Drug Screen. Data for the sgs1 mgt1 strain (AID 161);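 note: 0% = growth of cultures given vehicle only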; details: S. cerevisiae sgs1 mgt1 strain, at 50.0 µM, stronger effect = higher value
Procedure, shortened: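 Compounds are added to genetically altered yeast, and growth is compared with cultures given vehicle alone to give percent inhibition.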

[4] = NCI Yeast Anticancer Drug Screen. Data for the cln2 rad14 strain (AID 165);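 note: 0% = growth equal to vehicle treated cultures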; details: S. cerevisiae cln2 rad14 strain, at 50.0 µM, stronger effect = higher value
Procedure, shortened: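 Relative to vehicle controls, growth inhibition of compound-treated cln2 rad14 yeast was recorded.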

[5] = NCI Yeast Anticancer Drug Screen. Data for the bub3 strain (AID 167); details: S. cerevisiae bub3 mutant strain, at 50.0 µM, stronger effect = higher value
Procedure, shortened: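 Compounds were applied to a genetically altered yeast strain carrying a cell-cycle control defect. Growth inhibition was scored against vehicle-treated controls.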

[6] = NCI Yeast Anticancer Drug Screen. Data for the mlh1 rad18 strain (AID 175); details: S. cerevisiae mlh1 rad18 strain growth inhibition; at 50.0 µM; stronger effect = higher value
Procedure, shortened: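 Test agents were incubated with a yeast strain of defined genotype (DNA damage repair defect). Inhibition of growth was derived by comparison with vehicle-exposed cultures.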

Measured: growth inhibition

N#CC(c1ccccc1)N1CCCN(C(C#N)c2ccccc2)C1c1ccccc1O (configuration not stated)
inactive: [1] 31.4% | [2] -8.65% | [3] -6.85% | [4] 17.9% | [5] 18.4% | [6] 13.2%

N#C/C(=C/NC(=S)NCc1ccccc1)C(N)=O
inactive: [1] -32.6% | [2] -42.1% | [3] -4.6% | [4] 0.25% | [5] 6.7% | [6] -0.3%

CS(=O)(=O)C(c1nc2n(c1O)/C(=N/C(=O)Nc1ccc(Cl)cc1)N=N2)c1nc2n(c1O)/C(=N/C(=O)Nc1ccc(Cl)cc1)N=N2
inactive: [1] -14.9% | [2] 4.5% | [3] -8.5% | [4] -16.3% | [5] 1.3% | [6] -1.15%

NC(=O)N/N=C(\c1ccccc1)C1CCCCc2ccccc21 (configuration not stated)
inactive: [1] 48.5% | [2] 20.6% | [3] 33.2% | [4] 9.95% | [5] 43% | [6] 48%

CCCC(=O)SCC[N+](C)(C)C
inactive: [1] -10.2% | [2] -48.3% | [3] 15.4% | [4] 21.6% | [5] -13.3% | [6] 4.5%

COc1ccc(C=O)c(C)c1
inactive: [1] -4.05% | [2] -30.1% | [3] 4.15% | [4] 15.3% | [5] -15.8% | [6] -5.45%

CCOC(=O)Oc1ccc2[nH]c3c(C)cc(N)c(C)c3c2c1
inactive: [1] 2.35% | [2] -33.2% | [3] -30.5% | [4] -7.8% | [5] -22.2% | [6] -11.1%

CCOc1ccc(NC(=O)Nc2cccc(Cl)c2C)cc1
inactive: [1] 0.45% | [2] 9.25% | [3] 11.4% | [4] -13.8% | [5] 9.85% | [6] -20.6%

O=[N+]([O-])c1ccccc1N=Nc1c(O)[nH]c2c(Cl)cc(Cl)cc12
inactive: [1] -25.9% | [2] -35.6% | [3] -31.9% | [4] -16.2% | [5] -45.4% | [6] -47.4%

O=C(O)C1C2CC(C(Br)C2Br)C1C(=O)O (configuration not stated)
inactive: [1] -6.55% | [2] 0.75% | [3] -21.7% | [4] 9.9% | [5] -5.85% | [6] -12.2%

O=C1CC(c2ccccc2)C(c2ccccc2)C1 (configuration not stated)
inactive: [1] 6% | [2] 0.45% | [3] 4.2% | [4] 4.2% | [5] -24.1% | [6] -0.25%

C/C(Nc1ccc(F)cc1)=C1/CCOC1=O
inactive: [1] 9.8% | [2] -17.9% | [3] -1.5% | [4] -43.5% | [5] 13.8% | [6] -11.5%

Clc1ccc(OCc2nnc3n2N=C(c2ccc(Br)cc2)CS3)cc1
inactive: [1] 5.5% | [2] 8.35% | [3] 8.8% | [4] 7.05% | [5] -5% | [6] 13.6%

Cc1cc(Cl)ccc1C(=O)O
inactive: [1] -0.9% | [2] 9.7% | [3] 13.3% | [4] 1.35% | [5] -12.8% | [6] 20.2%

O=C(CCC1CCCCC1=O)c1ccc(Br)cc1 (configuration not stated)
inactive: [1] 6.2% | [2] -15.8% | [3] 12.7% | [4] -6.95% | [5] -6.55% | [6] -10.2%

O=C(O)/C=C/C(=O)Nc1ccc2c(c1)C(O)c1ccccc1-2 (configuration not stated)
inactive: [1] -56.4% | [2] -12.9% | [3] -1.9% | [4] -45.7% | [5] -7.2% | [6] -4.55%

COc1cc2c(cc1OC)C1(CCBr)C3CC4C(=CCOC5CC(=O)N2C1C54)CN3C(=O)Cc1ccccc1 (configuration not stated)
inactive: [1] 27.8% | [2] -11.9% | [3] -3.45% | [4] 7.4% | [5] 4.75% | [6] 3.7%

Cc1cc(OCC(=O)O)c(C)cc1Cl
inactive: [1] -21.6% | [2] -17.1% | [3] -12.5% | [4] -0.25% | [5] -7.5% | [6] -13.6%

CCOc1ccc(NC(=O)C(=O)C(C(=O)c2ccc3ccccc3c2)C2OC(=O)c3ccccc32)cc1 (configuration not stated)
inactive: [1] 13.1% | [2] 3.45% | [3] -2.4% | [4] -17.6% | [5] 7.85% | [6] 6.8%

O=C(OCC(OC(=O)c1ccccc1)C(OC(=O)c1ccccc1)C(COC(=O)c1ccccc1)OC(=O)c1ccccc1)c1ccccc1 (configuration not stated)
inactive: [1] 67% | [2] 26.1% | [3] 56.9% | [4] 0.2% | [5] 16.4% | [6] 52.4%

CN1C(=O)Cn2c(n[nH]c(=O)c2=O)-c2cc(Cl)ccc21
inactive: [1] -22.4% | [2] 12.3% | [3] 10.3% | [4] -36.5% | [5] 12.9% | [6] 6.2%

O=c1oc2ccccc2cc1S(=O)(=O)c1ccccc1
inactive: [1] 1.35% | [2] 4.8% | [3] 1.4% | [4] -53.1% | [5] -0.95% | [6] 18.4%

COC(=O)C12CC3CC(CC(C(=O)O)(C3)C1)C2
inactive: [1] -10.2% | [2] -7.95% | [3] -4.8% | [4] -3.2% | [5] -1.65% | [6] -14.8%

Cc1ccc(C(=O)N/N=C/c2ccc3ccccc3c2)cc1
inactive: [1] -1% | [2] -13.2% | [3] -5.25% | [4] -13.8% | [5] 33.4% | [6] -5.3%

Cc1noc2cccc(O)c12
inactive: [1] 0.95% | [2] 12.6% | [3] 15.8% | [4] 10.9% | [5] 1.25% | [6] 34.6%

CCOC(=O)C1=C(O)CSC1=Nc1ccccc1
inactive: [1] -16.3% | [2] 5.6% | [3] -12.8% | [4] -9.3% | [5] -1.7% | [6] 22.9%

O=C1c2ccccc2C(=O)N1[C@@H](Cc1ccccc1)C(=O)n1cccc1CO
inactive: [1] 14.8% | [2] 21.4% | [3] 20.8% | [4] 25.5% | [5] 28.9% | [6] 10.9%

CC(=O)NCC(O)c1ccc([N+](=O)[O-])cc1 (configuration not stated)
inactive: [1] -23.3% | [2] -31.1% | [3] 1.4% | [4] 7% | [5] -14.1% | [6] -23%

CC(=O)N(/C=C\C1=[N+](C)CCS1)c1ccccc1
inactive: [1] 10.2% | [2] -10.4% | [3] 20.4% | [4] 18.9% | [5] 18.1% | [6] 12.7%

COc1ccccc1C(=O)N/N=C\c1c[nH]c2ccccc12
inactive: [1] -3.35% | [2] 2.05% | [3] -4.85% | [4] -6.25% | [5] -5.15% | [6] -8.3%

O=C(CCn1[nH]c(=O)c(Cl)c(Cl)c1=O)NOCCCc1ccccc1
inactive: [1] 0.3% | [2] -21.7% | [3] -8.5% | [4] -7.95% | [5] 4.3% | [6] -11.6%

CCOC(=O)c1ccc(N(CC(=O)O)S(=O)(=O)c2ccc(C)cc2)s1
inactive: [1] 17.5% | [2] -1% | [3] 2.5% | [4] 16.6% | [5] 0.85% | [6] -8.8%

CC1CC[P+](C)(Cc2ccccc2)C1 (mixture of isomers)
inactive: [1] 8.7% | [2] 0.8% | [3] -18.4% | [4] 1.9% | [5] 5.45% | [6] 18.6%

CCOC(=O)c1cc2c(nc1N)C(=O)CCCC2
inactive: [1] -34.5% | [2] -59.1% | [3] -48.3% | [4] -23.9% | [5] -24.6% | [6] -31.6%

CCOC(=O)c1c(C)nc(C)c(C(=O)OCC)c1-c1ccnc2ccccc12
inactive: [1] 0.9% | [2] -15.9% | [3] 17.4% | [4] -13% | [5] -3.95% | [6] 5.1%

O=C(Nc1ccc(Cl)cc1)Nc1nnc2nc(CC(=O)c3ccccc3)c(=O)[nH]n12
inactive: [1] 15.7% | [2] 1.1% | [3] 11.9% | [4] -19% | [5] -21.9% | [6] 1.1%

CC(C)C(CC(=O)O)C(=O)O (configuration not stated)
inactive: [1] 3.8% | [2] -1.35% | [3] 10.2% | [4] -8% | [5] 3.95% | [6] 4.65%

CC(C)OC(=O)CO
inactive: [1] 29.6% | [2] 3.55% | [3] 14.2% | [4] 12.2% | [5] 10.5% | [6] 13.2%

Cc1ccc(Nc2nnc(-c3ccc4c(c3)OCO4)o2)c(C)c1
inactive: [1] 22.8% | [2] 1.6% | [3] -4.4% | [4] -2.15% | [5] -4% | [6] 14.8%

CCC(O)(Cc1ccc(OC)cc1)c1ccc(OC)cc1 (configuration not stated)
inactive: [1] -33.1% | [2] -24.4% | [3] 14.8% | [4] 1.4% | [5] 11.7% | [6] -11.8%

COc1ccc(NC(=O)CC(=O)n2nc(-c3ccccc3)c(N=Nc3ccccc3C)c2-c2ccccc2)cc1
inactive: [1] -1.5% | [2] -2.1% | [3] -0.8% | [4] 7.8% | [5] 21.1% | [6] 6.65%

COc1ccccc1N=Nc1c(-c2ccccc2)nn(C(=O)CC(=O)Nc2cccc(C)c2)c1-c1ccccc1
inactive: [1] 29.1% | [2] 17.5% | [3] 4.9% | [4] 5.65% | [5] 52.5% | [6] 27.3%

From PubChem BioAssay (NCI)
